Bioassay records (PubChem BioAssay)
Most compounds without a hit are left out; they make up all but 4% or so of the library.
ADAM17 inh – inhibits human ADAM17. recombinant ADAM17, EDANS/DABCYL FRET peptide cleavage. P78536. AID 720648. 370,000 tested, 0.83% active. inhibition, % at 6.95 µM;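 active = inhibition above the mean of compounds lying between control limits plus 3 SD, set per campaign, cut at about 8.5% in these data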
ADAM10 inh – inhibitors of human ADAM10 | O14672 | recombinant ADAM10, EDANS/DABCYL FRET peptide cleavage, 3 h | 370,000 tested, 0.62% active | inhibition, % at 7 µM;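 active = inhibition above a per-campaign cutoff equal to the mean of compounds falling between control-based bounds plus 3 SD, cut at about 20% in these data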
GRIN3A LBD mod – modulators (binders) of human NR3A ligand-binding domain; Tm shift relative to glycine control, % at 25 µM; 340,000 tested, 2.5% active; NR3A LBD differential scanning fluorimetry, Tm shift; 0% = protein alone, 100% = glycine-bound protein; AID 1259313;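 active = melting temperature shift of at least 10% of the positive control shift, at one fixed dose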
aDG glyco up – alpha-DG glycosylation activation; Pro5-aDG cells, alpha-DG glycosylation AlphaScreen (IIH6); 0% Pro5, 100% B10-LARGE cell signal; activation, % at 10 µM; 360,000 tested, 0.22% active; AID 624168;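 active = activation of at least 8% versus controls, or a plate z-score of at least 8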;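 also: Pro5 are CHO cells carrying HIG-tagged alpha-DG that lacks glycosylation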
FAS TE block – FAS thioesterase (human) inhibition. P49327. recombinant FAS-TE, OMFH fluorogenic substrate, fluorescence endpoint. inhibition, % at 15 µM. 360,000 tested, 0.67% active. AID 602261;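 active = compounds whose normalised, plate-corrected inhibition of enzyme fluorescence in the single-dose primary screen is 50% or more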
Numbers stand for hits.

For Cc1ccc(NS(=O)(=O)c2cc([N+](=O)[O-])ccc2NNC(=S)Nc2cccc(Cl)c2)c(C)c1 the results were GRIN3A LBD mod inactive, aDG glyco up inactive and FAS TE block 52.
Screening O=C(Nc1cccc(-c2csc(Nc3cccc(C(F)(F)F)c3)n2)c1)c1ccccc1 returned ADAM17 inh inactive, ADAM10 inh inactive, GRIN3A LBD mod 29, aDG glyco up inactive and FAS TE block inactive.
For O=C(Nc1ccc(F)cc1)Nc1ccc2c(c1)CCC2 the results were ADAM17 inh inactive, ADAM10 inh inactive, GRIN3A LBD mod inactive, aDG glyco up inactive and FAS TE block inactive.
`Cc1ccc(OC(F)F)c(NC(=O)Nc2cccc(C(F)(F)F)c2)c1` gave GRIN3A LBD mod 28.9, aDG glyco up inactive and FAS TE block inactive.
CNc1c(NS(=O)(=O)c2ccc(OC)c(Cl)c2)c(=O)oc2ccccc12 was read as ADAM17 inh inactive, ADAM10 inh inactive, GRIN3A LBD mod 16, aDG glyco up inactive and FAS TE block inactive.
`COc1ccc(-n2nc([N+](=O)[O-])c(=NCCc3ccc(C)cc3)n2O)cc1` gave ADAM17 inh inactive, ADAM10 inh inactive, GRIN3A LBD mod inactive, aDG glyco up inactive and FAS TE block inactive.
For O=C(/C=C/c1cccs1)Nc1ccc(N2CCOCC2)c(S(=O)(=O)Nc2cc(Cl)ccc2Cl)c1 the results were ADAM17 inh inactive, ADAM10 inh inactive, GRIN3A LBD mod 10.1, aDG glyco up inactive and FAS TE block inactive.
`COC(=O)c1cccc([N+](=O)[O-])c1CN1CCCC(C(N)=O)C1` (configuration not stated) gave ADAM17 inh inactive, ADAM10 inh inactive, GRIN3A LBD mod inactive, aDG glyco up inactive and FAS TE block inactive.
S=C(Nc1ccccc1)Nc1ccc(OCc2ccccc2)cc1 was read as ADAM17 inh inactive, ADAM10 inh inactive, GRIN3A LBD mod inactive, aDG glyco up inactive and FAS TE block inactive.
O=C(CC1C(=O)NCCN1C(=O)Nc1ccc(C(F)(F)F)cc1)Nc1ccc(F)cc1 (configuration not stated) was read as ADAM17 inh inactive, ADAM10 inh inactive, GRIN3A LBD mod 14.2, aDG glyco up inactive and FAS TE block inactive.
`Cc1ccc(NC(=O)CN(C)C(=O)/C=C/c2ccc3c(c2)OCO3)cc1` gave ADAM17 inh inactive, ADAM10 inh inactive, GRIN3A LBD mod inactive, aDG glyco up inactive and FAS TE block inactive.
For O=C(COc1cc(Cl)c(Cl)cc1Cl)Nc1cccc(O)c1 the results were ADAM17 inh inactive, ADAM10 inh inactive, GRIN3A LBD mod 18, aDG glyco up inactive and FAS TE block inactive.
CCNC(=O)NC(=O)C(C)OC(=O)CNS(=O)(=O)c1c(Cl)cc(Br)cc1Cl (configuration not stated) was read as ADAM17 inh inactive, ADAM10 inh inactive, GRIN3A LBD mod inactive, aDG glyco up inactive and FAS TE block inactive.
Screening COc1ccc(Nc2nc(-c3cccs3)nc3ccccc23)cc1 returned ADAM17 inh inactive, ADAM10 inh inactive, GRIN3A LBD mod 27.4, aDG glyco up inactive and FAS TE block inactive.
For CCC(c1ccc(OC)cc1)c1cn(C)c2ccccc12 (configuration not stated) the results were ADAM17 inh inactive and ADAM10 inh inactive.
O=C(c1ccccc1NS(=O)(=O)c1ccc(F)cc1)N1CCCCC1 was read as ADAM17 inh inactive, ADAM10 inh inactive, GRIN3A LBD mod inactive, aDG glyco up inactive and FAS TE block inactive.
COc1ccc(NS(=O)(=O)c2ccc(C)c(C(=O)NCc3ccccc3CN3CCCC3)c2)cc1 was read as ADAM17 inh inactive, ADAM10 inh inactive, aDG glyco up inactive and FAS TE block inactive.
For COc1ccc(Cl)cc1NC(=O)c1ccccc1C the results were ADAM17 inh inactive, ADAM10 inh inactive, GRIN3A LBD mod inactive, aDG glyco up inactive and FAS TE block inactive.
`COc1ccc(-c2nc(-c3ccc(O)cc3O)cs2)cc1OC` gave ADAM17 inh inactive, ADAM10 inh inactive, GRIN3A LBD mod 26.2, aDG glyco up inactive and FAS TE block inactive.
For Cc1[nH]nc(N)c1N=Nc1ccc(Br)cc1 the results were ADAM17 inh inactive and ADAM10 inh inactive.
Screening O=C(CN1CCCCCCC1)N/N=C/c1ccc(F)cc1F returned ADAM17 inh inactive, ADAM10 inh inactive, GRIN3A LBD mod 24.2, aDG glyco up inactive and FAS TE block inactive.
For O=C(NN1C(=O)/C(=C/c2cccc(O)c2)SC1=S)c1ccccc1O the results were ADAM17 inh inactive, ADAM10 inh inactive, GRIN3A LBD mod 23, aDG glyco up inactive and FAS TE block inactive.
Screening O=C(Nc1nccs1)c1ccc(-c2ccc(F)cc2)o1 returned ADAM17 inh inactive, ADAM10 inh inactive, GRIN3A LBD mod inactive, aDG glyco up inactive and FAS TE block inactive.
`COc1cc(C2C(C(C)=O)=C(O)C(=O)N2CCc2ccc(OC)c(OC)c2)ccc1O` (configuration not stated) gave ADAM17 inh inactive, ADAM10 inh inactive, GRIN3A LBD mod inactive, aDG glyco up inactive and FAS TE block inactive.
For CC(/C=N/NC(=O)c1nnn(-c2nonc2N)c1C(C)C)=C\c1ccco1 the results were ADAM17 inh inactive, ADAM10 inh inactive, GRIN3A LBD mod 18.7, aDG glyco up inactive and FAS TE block inactive.
O=C(N/N=C\c1ccc(-c2cccc(Cl)c2)o1)C(=O)NC1CCCC1 was read as ADAM17 inh inactive, ADAM10 inh inactive, GRIN3A LBD mod 23.9, aDG glyco up inactive and FAS TE block inactive.
`COc1ccc(C2CC(=O)C(c3cc(OC)c(OC)c(OC)c3)=CN2Cc2ccccc2)cc1` (configuration not stated) gave ADAM17 inh inactive and ADAM10 inh inactive.
For O=C(NNC(=O)c1cc2cc(Br)ccc2oc1=O)c1ccc(O)cc1O the results were ADAM17 inh inactive, ADAM10 inh inactive, GRIN3A LBD mod 17, aDG glyco up inactive and FAS TE block inactive.
For CC(=O)c1c(C)[nH]c(C(=O)Nc2ccc(C)cc2Br)c1C the results were ADAM17 inh inactive, ADAM10 inh inactive, GRIN3A LBD mod inactive, aDG glyco up inactive and FAS TE block inactive.
Screening Brc1ccc(-c2csc(Nc3nc(-c4ccc(Br)cc4)cs3)n2)cc1 returned ADAM17 inh inactive, ADAM10 inh inactive, GRIN3A LBD mod 32.2, aDG glyco up inactive and FAS TE block inactive.
Screening CCCCNS(=O)(=O)c1ccc(NC(=O)C2c3ccccc3Oc3ccccc32)cc1 returned ADAM17 inh inactive, ADAM10 inh inactive, GRIN3A LBD mod 19.3, aDG glyco up inactive and FAS TE block inactive.
